# Results taken from PubChem BioAssay (NCATS).
# Records with an inconclusive call do not appear. Where a call stands in place of a potency, no number is given. Active and inactive are the calls of the source. Calls come from the whole dose curve; as a rule, active = well fitted cell-killing curve with a large enough effect; inconclusive = small, poorly fitted or top-dose-only effect, or effect the other way; inactive = flat fitted curve, though single readings scatter.
# Tested on: CAOV3
# Test: Primary qHTS to identify gynecologic anti-cancer compounds using libraries of approved drugs and bioactive compounds (AID 1345084); note: nearly all actives have a fitted effect of over 55% in size
# Details: Gynecologic cancer cell panel viability, ATPlite luminescence, 48 h; series mostly up to 57.5 µM
# Source text: National Center for Advancing Translational Sciences [NCATS] Assay Overview: Chemotherapeutic drug responses vary from cancer to cancer and from patient to patient. These variations could be caused by a number of factors including patient genomic background, tumor mutations, tumor heterogeneity, and aspects of drug treatment. Chemotherapeutic drug resistance is also a common issue and can lead to ineffective treatment and patient death. Here we have profiled the cell killing effects of thousands of compounds to characterize the responses in three gynecological cancers, identify cancer-selective compounds, and understand the diversity of responses to these compounds from pan-cancer suppressors to single cell line selective compounds. In this assay, we screened a 7,914 compound drug library that included approved drug and bioactive compounds in six ovarian, three cervical, and […] placental cancer cell lines using the ATPlite assay for cell viability. […] The cervical cancer cell lines included HeLa, Ca Ski, and C-33 A. The placental cancer cell lines included JEG-3. HEK 293T cells were used as the control cell line to determine the selectivity index. ATPlite is a luminescence based assay reliant on the conversion of a luciferase substrate to light in the presence of ATP. As a cytotoxic compound will suppress growth and decrease the number of cells, the concentration of ATP will decrease, and less light signal will be detected in the well.
# Assay Protocol Summary: 1,000 cells in 4 uL of media were dispensed into white, solid bottom 1536-well plates using a Multidrop Combi (Thermo Scientific). The Assay plates were incubated for 16 hours at 37 C with 5% CO2 in assay plates, followed by the addition of 23 nL of DMSO or drug dissolved in DMSO. Each compound was assayed in five concentrations (0.092, 0.46, 2.3, 11.5, and 57.5 uM), using the automated Wako 1536 Pin Tool workstation and incubated at 37 C with 5% CO2 48 hours. 4 uL of ATPlite, the ATP monitoring reagent, was then added to the each well of the assay plates using the Multidrop Combi reagent dispenser followed by incubation for 15 minutes at room temperature. The resulting luminescence was measured using the ViewLux plate reader.
Compound,Potency,"activity change, negative = cytotoxicity"
C=C1CC[C@@H]2[C@](C)(CO[C@@H]3O[C@H](CO)[C@@H](O)[C@H](O)[C@H]3O)[C@H](O)CC[C@@]2(C)[C@@H]1C/C=C1/C(=O)OC[C@H]1O,inactive,–
CO[C@H]1/C=C/C=C/C=C/C[C@H](OC(=O)[C@@H](C)NC(=O)C2CCCCC2)[C@H](C)[C@@H](O)/C(C)=C/CCc2cc(O)cc(c2)NC(=O)C1,inactive,–
CC(=O)SCC(=O)c1ccc(NS(=O)(=O)c2ccc(OCCCN(C)C)cc2)nc1,inactive,–
C[C@@H]1C[C@@H]([C@@H](O)C(C)(C)O)O[C@H]2C[C@@]3(C)C(=C12)C[C@H](O)[C@H]1[C@@]2(C)CCC(=O)C(C)(C)C2CC[C@@]13C (stereo not given in full),inactive,–
CC/C=C/CC1=C(CCCCC(CCC(=O)O)OC(C)=O)CCC1=O (stereo not given),inactive,–
CC(C)=CCC/C(C)=C/CO[C@@H]1O[C@H](CO)[C@@H](OC(=O)/C=C/c2ccc(O)cc2)[C@H](O[C@@H]2O[C@@H](C)[C@H](O)[C@@H](O)[C@H]2O)[C@H]1O,inactive,–
CCOC(=O)c1sc(NC(=O)[C@H](C(C)C)n2c(=O)[nH]c3ccccc3c2=O)nc1C,inactive,–
CC1(C)CCCC2(C)C(CO)C(CO)=CCC12 (stereo not given),inactive,–
CC1(C)CC2C(O)c3cocc3CC(C)(O)C2C1 (stereo not given),inactive,–
COc1ccc(-c2cnc(-c3cccc4c3-c3ccccc3C4=O)o2)cc1,inactive,–
C=CCC1=C[C@]2(OC)[C@H](C)[C@@H](c3ccc(O)c(OC)c3)O[C@]2(OC)CC1=O,inactive,–
CN(C)CC1CCOC1(c1ccccc1)c1ccccc1 (stereo not given),inactive,–
CC(=O)O[C@@H]1[C@@H](CO)O[C@@](CO)(O[C@H]2O[C@H](COC(=O)/C=C/c3ccccc3)[C@@H](O)[C@H](O)[C@H]2O)[C@H]1O,inactive,–
C[C@@H]1CC[C@]2(C(=O)O)CC[C@]3(C)C(=CCC4[C@@]5(C)C[C@@H](O)[C@H](O)[C@@](C)(CO)C5CC[C@]43C)C2[C@]1(C)O (stereo not given in full),inactive,–
O=C(Nc1c(-c2cccs2)nc2ccccn12)c1ccc(Cl)cc1,inactive,–
C=CC/C=C\C/C=C\CCCCCCCc1cccc(O)c1C(=O)O,inactive,–
CC(=O)c1cc(C(=O)N[C@@H](C)Cn2ccc(-c3ccc(C#N)c(Cl)c3)n2)[nH]n1,inactive,–
CC(C)c1ccc2c(c1)C(=O)CC1[C@@](C)(C(=O)O)CCC[C@]21C (stereo not given in full),inactive,–
CC1=CC(=O)CC(C)(C)C1CCC(C)O[C@@H]1O[C@H](CO[C@@H]2OC[C@@H](O)[C@H](O)[C@H]2O)[C@@H](O)[C@H](O)[C@H]1O (stereo not given in full),inactive,–
CC(=O)O[C@H]1C[C@@]2(C)[C@@H](CC[C@H]3[C@@]4(C)C=CC(=O)[C@@H](C)[C@@H]4[C@H](O)C(=O)[C@@]32C)/C1=C(/CCC=C(C)C)C(=O)O,inactive,–

Compound,Potency,"activity change, negative = cytotoxicity"
CC(=O)O[C@H]1C[C@@](O)(C(C)C)C2[C@@H](OC(=O)c3ccc(O)cc3)C[C@@]3(C)O[C@H]3C[C@]21C (stereo not given in full),inactive,–
COc1ccc(C2(O)c3ccccc3NC(=O)C2O)cc1 (stereo not given),inactive,–
C[C@@H]1CCC/C=C/[C@H]2CC(=O)C[C@@H]2[C@@H](O)/C=C/C(=O)O1,inactive,–
C/C=C/C=C/[C@@H]1O[C@](O)([C@H](CC)C(=O)NC/C=C/C=C(\C)[C@@H](OC)[C@@H](C)C2OC(/C=C/C=C/C=C(\C)C(=O)c3c(O)cc[nH]c3=O)[C@H](O)[C@@H]2O)[C@H](O)[C@H](O)C1(C)C (stereo not given in full),inactive,–
OC[C@H]1O[C@@H](O[C@H]2[C@H](OCc3ccccc3)O[C@H](CO[C@@H]3OC[C@@H](O)[C@H](O)[C@H]3O)[C@@H](O)[C@@H]2O)[C@H](O)[C@@H](O)[C@@H]1O,inactive,–
C[C@@H]1CC[C@@]2(OC1)O[C@H]1C[C@H]3[C@@H]4CC=C5C[C@@H](O)CC[C@]5(C)[C@H]4CC[C@]3(C)[C@H]1[C@@H]2C,inactive,–
COC(=O)CCc1cc2ccoc2c(OC)c1O[C@@H]1O[C@H](CO)[C@@H](O)[C@H](O)[C@H]1O,inactive,–
CCCC(=O)O[C@@H]1[C@@H]2[C@@H](OC(C)=O)[C@]3(C)C(=O)[C@H]4[C@@H](OC(C)=O)C(C)(C)C[C@H]4[C@]3(C)C(=O)[C@@]2(OC(C)=O)C[C@@H]1C,inactive,–
CCCCc1ccc(C(=O)Nc2cc(-c3ccc(Cl)cc3)nn2-c2ccc(Cl)cc2)cc1,inactive,–
COc1nc2sc(C(=O)NC3CC3)c(N)c2c(C)c1Cl,inactive,–
CC(C)C[C@H](CC(=O)NO)C(=O)N[C@H](C(=O)N[C@@H](C)C(=O)NCCN)C(C)(C)C,–,17.3% [at 11.6 µM] (inactive)
CC(C)C(C(=O)N(C)C(C)C(N)=O)N(C)C(=O)C1CCCN1C(=O)/C=C/C=C/C(O)C(C)O (stereo not given),inactive,–
CN[C@H](C(=O)N[C@H](C(=O)N(C)[C@H](/C=C(\C)C(=O)O)C(C)C)C(C)(C)C)C(C)(C)c1ccccc1,inactive,–
CC(=O)/C=C/[C@H]1[C@](C)(O)[C@@H](O)[C@H](OC(C)=O)C2C(C)(C)CCC[C@@]21C (stereo not given in full),inactive,–
CC(C)(O)CC(CO)NC(=O)CC(O)CC(=O)Cc1ccccc1 (stereo not given),inactive,–
C[C@@H]1O[C@@H](O[C@H]2[C@H](O)[C@@H](C(=O)O)O[C@@H](O[C@H]3CC[C@@]4(C)C(CC[C@]5(C)C4CC=C4C6CC(C)(C)CC[C@]6(C(=O)O)CC[C@]45C)C3(C)C)[C@@H]2O[C@@H]2OC[C@@H](O)[C@H](O)[C@H]2O)[C@H](O)[C@H](O)[C@H]1O (stereo not given in full),–,-1.86% [at 11.6 µM] (inactive)
COC1=CC(=O)CC(C)C12Oc1cc(OC)cc(O)c1C2=O (stereo not given),inactive,–
O=C(OC1C=C(CO)C2C(OC3OC(CO)C(O)C(O)C3O)OC=CC12)c1ccc(O)cc1 (stereo not given),inactive,–
C[C@H](NC(=O)CCc1nc2ccccc2c(=O)[nH]1)c1ccccc1,inactive,–
CC1(C)CC[C@]2(CO[C@@H]3O[C@H](CO)[C@@H](O)[C@H](O)[C@H]3O)[C@@H](O)C[C@]3(C)C(=CCC4[C@@]5(C)CC[C@H](O[C@@H]6O[C@H](CO[C@@H]7O[C@H](CO[C@@H]8OC[C@@H](O)[C@H](O)[C@H]8O)[C@@H](O)[C@H](O)[C@H]7O)[C@@H](O)[C@H](O)[C@H]6O)C(C)(C)C5CC[C@]43C)[C@@H]2C1 (stereo not given in full),–,5.01% [at 11.6 µM] (inactive)
